Bioassay records as filed in PubChem.
ALOX12 inh: blocks human arachidonate 12S-lipoxygenase; Potency, µM (highest dose often 108 µM), for the others: at the top dose activity change, negative = inhibition, most hits filed as inhibitors; purified 12hLO, xylenol orange hydroperoxide absorbance; 580,000 compounds, 1.1% hits
Target sequence (P18054 whole entry, looked up): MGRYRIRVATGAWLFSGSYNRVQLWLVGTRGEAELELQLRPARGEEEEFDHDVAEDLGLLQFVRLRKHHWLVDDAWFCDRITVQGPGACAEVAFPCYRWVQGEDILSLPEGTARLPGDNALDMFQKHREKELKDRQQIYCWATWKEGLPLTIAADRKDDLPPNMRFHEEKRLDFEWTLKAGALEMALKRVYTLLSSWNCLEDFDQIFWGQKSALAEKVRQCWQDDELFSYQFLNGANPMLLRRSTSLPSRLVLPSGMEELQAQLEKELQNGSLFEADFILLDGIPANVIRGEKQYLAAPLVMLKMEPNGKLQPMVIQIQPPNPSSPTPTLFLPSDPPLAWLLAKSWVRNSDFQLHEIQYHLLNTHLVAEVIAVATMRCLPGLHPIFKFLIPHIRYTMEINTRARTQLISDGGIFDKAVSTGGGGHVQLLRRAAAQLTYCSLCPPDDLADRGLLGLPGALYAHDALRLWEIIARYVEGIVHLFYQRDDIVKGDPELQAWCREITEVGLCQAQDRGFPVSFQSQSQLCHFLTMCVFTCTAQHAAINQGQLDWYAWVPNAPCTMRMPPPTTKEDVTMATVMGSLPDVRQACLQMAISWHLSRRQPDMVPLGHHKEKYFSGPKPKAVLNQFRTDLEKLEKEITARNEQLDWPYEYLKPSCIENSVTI
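Purified human 12hLO (150 nM final) in 25 mM Hepes, 0.01% Triton X-100, pH 7.0 was preincubated 15 min at room temperature with compound. Then 40 uM arachidonic acid was added, 30 min. Hydroperoxide was read by Fe-XO absorbance ratio 573/405 nm.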
TDP1 cell noCPT: qHTS for Inhibitors of human tyrosyl-DNA phosphodiesterase 1 (TDP1): qHTS in cells in absence of CPT; Potency, µM (doses to about 46.2 µM), without a hit: at the highest dose activity change, negative = growth inhibition, usual class: inhibitors; 420,000 compounds, 15% hits; DT40 Tdp1-/- hTDP1 cells, no CPT, ATP luminescence, 48 h; also: nearly all actives have a fitted effect of over 55% in size
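Readout: luminescence from CellTiter-Glo after 30 min in the dark at RT. Cells: DT40 Tdp1-/- with stable hTDP1, 400/well. Exposure: compounds alone, ≥48 hr, 37 °C.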
DT40 TDP1 CPT: growth inhibition of DT40 Tdp1-/-;hTDP1 cells with camptothecin (screen for TDP1 inhibitors). chicken DT40 Tdp1-/-;hTDP1 cells + 20 nM CPT, ATP luminescence, 48 h. Potency, µM (series often up to 46.2 µM), for the others: at the top dose activity change, negative = growth inhibition, actives largely listed as inhibitors. 420,000 compounds, 12% hits. AID 686979; also: nearly all actives have a fitted effect of over 55% in size
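Chicken DT40 Tdp1-/- cells stably complemented with human TDP1 were seeded at 400 cells/well in medium containing 20 nM camptothecin, exposed to pin-transferred compounds, and grown at 37 °C for at least 48 hr. Viability was read as ATP luminescence.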
RORgamma inh: ROR gamma (mouse) transcription inhibition. P51450. Drosophila S2 Gal4-RORgamma UAS-luciferase reporter, 20 h. Potency, µM (top dose mostly 53.6 µM), inactives show top-dose activity change, negative = inhibition, most hits filed as inhibitors. 310,000 compounds, 5.4% hits. AID 2551; also: nearly all actives have a fitted effect of over 60% in size
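In this cell-based reporter format, copper sulfate (700 uM final) drives Gal4–ROR gamma fusion expression from a metallothionein promoter in Drosophila Schneider cells; compounds preincubated 1 hr, reporter read after 20 hr at ambient temperature.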
VP16 counter: counter-screen for ROR gamma inhibitors: Gal4-VP16 reporter; Drosophila S2 Gal4-VP16 UAS-luciferase, luminescence, 20 h; 310,000 compounds, 3.5% hits; Potency, µM (highest dose often 53.6 µM), for the others: top-dose activity, negative = inhibition, usual class: inhibitors;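 also: Gal4-VP16 expression switched on by copper sulfate through the metallothionein promoter; nearly all actives have a fitted effect of over 50% in size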
ELG1 DNA repair: ELG1-dependent DNA repair inhibition. HEK293T ELG1-luciferase reporter, luminescence, 16 h; DNA damage induced by 5-fluorouridine. Potency, µM (series often up to 46.1 µM), inactives show at the highest dose activity change, negative = inhibition, actives largely listed as inhibitors. 330,000 compounds, 2.3% hits. AID 504467; also: nearly all actives have a fitted effect of over 55% in size
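In this reporter screen, reduction of luminescence relative to DMSO vehicle indicated activity. Compounds and 5-fluorouridine were added together to 2,000 cells per well, incubated for 16 hr at 37 °C, then developed with ONE-Glo.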
An asterisk follows results filed as active; ? = inconclusive; · = no result shown; ! = a repeat was not active; [ ] = remark or other dose. The list is not random: actives were taken first. Their share in the collection is about 15%. Calls follow the shape of the dose curve; as a rule, active = well fitted curve in the direction sought with a large enough effect; inconclusive = small, poorly fitted or top-dose-only effect, or another doubt; inactive = no such curve, though single readings can be large; an effect the other way counts as inactive or inconclusive. % is scaled to controls: 0 for no effect and ±100 for the full control effect; potency is read from the fitted curve at half-maximal effect.

SMILES	ALOX12 inh	TDP1 cell noCPT	DT40 TDP1 CPT	RORgamma inh	VP16 counter	ELG1 DNA repair
N#CC1=C(N)Oc2cc(N)ccc2C1c1ccccc1F (centres undefined)	2%	8.2µM*	7.3µM*	-34%	12%	-15%
CC(C)(C)n1cn[nH]c1=S	?	-6%	4%	11µM*	-13%	2%
N#Cc1c(-c2ccccc2)nc(SCc2nc(N)nc(N3CCCCC3)n2)[nH]c1=O	?	?	12µM*	-27%	4%	-6%
COc1cccc(C2NC(=S)NC(C)=C2C(=O)c2ccccc2)c1OC (centres undefined)	45µM*	10µM*	?	?	?	15%
CN(C)C(CNC(=O)c1cccc(S(=O)(=O)N2CCN(c3ccccc3)CC2)c1)c1ccccc1 (centres undefined)	3%	?	?	·	·	·
Cc1cc(C)n(-c2nc(NCC(C)O)c3c4c(sc3n2)CCCC4)n1 (centres undefined)	?	18µM*	?	?	1µM*	16µM*
COc1ccc(S(=O)(=O)c2cnc3ccccc3n2)cc1	0%	?	?	11µM*	?	1%
CCN1CSC(=S)N(Cc2ccc(OC)cc2)C1	-25%	4.6µM*	5.2µM*	14µM*	13µM*	-19%
Cc1ccc(SCCC(=O)OC(C(=O)NC(N)=O)C(C)C)cc1 (centres undefined)	341%	16µM*	16µM*	-4%	?	12%
CCCCC(=O)N1CCc2cc(OC)c(OC)cc2C1COc1ccc(OC)cc1 (centres undefined)	9%	21µM*	16µM*	·	·	·
COc1ccc(-c2nn(-c3ccccc3)cc2C(=O)N/N=C/c2ccc([N+](=O)[O-])o2)cc1	7%	?	?	-4%	2%[10 µM]	?
CCCN(Cc1ccccc1)C(=S)Nc1ccc(OCC)cc1	0%	18µM*	?	10µM*	-22%	-1%
CC(C)CC(=O)NCCc1noc(C2CC2)n1	-3%	·	·	·	·	·
COc1ccccc1NS(=O)(=O)c1ccc(-c2cnc(C)o2)cc1	5%	·	·	·	·	·
CCOC(=O)c1cnc2c(C(F)(F)F)cccc2c1N1CCN(C)CC1	?	-23%	-8%	1%	5%	2%
CSCCC(NS(=O)(=O)c1cccs1)C(=O)NCc1ccc(C)cc1 (centres undefined)	-16%	?	-26%	45%	4%	2%
CCc1nn(C(C)C(=O)N2CCN(c3ccc(OC)cc3)CC2)c(=O)c2cc3occc3n12 (centres undefined)	0%	7.3µM*	4.6µM*	7%	1%	-11%
COc1cccc(Nc2nc(CN3CCOCC3)nc3sc4c(c23)CCCC4)c1	9%	21µM*	16µM*	10µM*	?	10µM*
COc1ccc(C(=O)Nn2c(SCC(=O)NCc3ccco3)nc3ccccc3c2=O)cc1	10%	-28%	-12%	10µM*	8.9µM*	?
COc1ccc(CN(C)Cc2cc(C)no2)cc1OC	0%	·	·	·	·	·
Cc1[nH]n(-c2ccccc2)c(=O)c1C(=O)c1cccc(F)c1	?	?	?	-13%	1%	0%
CO/N=C/c1ccccc1OCc1ccc(C(=O)OC)cc1	-25%	·	·	·	·	·
COc1ccc(-c2csc(-c3c(C)c(C)nn(C)c3=O)n2)cc1OC	-11%	·	·	·	·	·
CCOc1ccc(NC(=O)C2CC3CCC2C3)cc1 (centres undefined)	170%	-15%	16%	·	·	·
COc1ccc(-c2noc([C@@H]3Cc4nc[nH]c4CN3C(=O)Nc3ccc(Cl)cc3)n2)cc1	12%	·	·	·	·	·
SMILES	ALOX12 inh	TDP1 cell noCPT	DT40 TDP1 CPT	RORgamma inh	VP16 counter	ELG1 DNA repair
O=c1[nH]c2cccc(Cl)c2n(CCNc2ncc(C(F)(F)F)cc2Cl)c1=O	?	?	?	?	?	20%
COc1ccc(C2C(C(=O)NCc3ccco3)c3ccccc3C(=O)N2C)cc1 (centres undefined)	22%	-2%	5%	19%	-15%	13%
COc1ccc(/C=N/NC(=O)c2ccncc2)c(OC)c1	94%	8%	7%	-21%	21%	1%
CCSc1nnc(-c2ccc(C)cc2)c2ccccc12	-5%	16µM*	?	-6%	-12%	-1%
Cc1ccc(NC(=S)N2CCCCC2)cc1C	?	?	0%	4.5µM*	?	?
COc1cccc(-c2ccc(-c3noc(-c4ccccc4OC)n3)c(OC)n2)c1	36%	·	·	·	·	·
Cc1ccc(OCCOc2ccc3ccc(=O)oc3c2)cc1	-7%	·	·	·	·	·
O=C(Nc1nccs1)c1ccc(S(=O)(=O)c2ccccc2)cc1	20%	-8%	-1%	-38%	-11%	0%
Oc1ccc(-c2nc(-c3cc4ccccc4o3)cs2)cc1	11µM*	·	·	·	·	·
COc1ccc(NC(=O)CN2C(=O)COc3ccc(S(=O)(=O)N4CCOCC4)cc32)cc1Cl	-1%	18µM*!	?	36%	-5%	19%
CSc1ccc(CNC(=O)c2noc(-c3ccc(F)cc3)n2)cc1	25%	·	·	·	·	·
O=C1C=CC(c2c[nH]c3ccccc23)CC1 (centres undefined)	?	16µM*	?	·	·	·
COc1cccc(-c2onc3ccc(C(C)=O)cc23)c1	-6%	-8%	-13%	-21%	1%	5%
CCc1ccc(NCc2cc3c(C)nn(-c4ccccc4)c3[nH]c2=O)cc1	-9%	13µM*	21µM*	-44%	-5%	?
